Experimental data as given in PubChem BioAssay (NCI).
This is part of a sample that, as a whole, favours compounds with a hit. Of some 83,000 tested, about 20% had one in any assay.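 Method: cells in 96-well plates; compound added at one concentration; 48 h incubation; percent growth measured; values under 10 scored active.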 Activity calls are given as the source filed them.

Test system: KM12 colon
Experiment: NCI-60 one-dose screen, 48 h (100 = growth as untreated, 0 = no growth, -100 = all killed)
Details: 10 µM unless noted

Compound | growth
Cc1ccc2c(c1)=C/C(=C\c1cc(-c3ccccc3)oc1O)C(=O)N=2 | 100% (inactive)
CCC(=C(c1ccc(OCCN2CCCCC2)cc1)c1ccc(OCCN2CCCCC2)cc1)c1ccc(Cl)cc1 | -84% (active)
O=C(Nc1ccc(Oc2cccc(Cl)c2)c(Cl)c1)c1cnccn1 | 20.7% (inactive)
CCCNc1nc2ccccc2c2c1S(=O)(=O)c1ccc(Cl)cc1C2=O | 17.1% (inactive)
C=CCOC(=O)Nc1cccn([C@H](Cc2ccccc2)C(=O)NCCC(C)C)c1=O | 110% (inactive)
N#Cc1c(-c2ccc(Cl)cc2)nc(NN2C(=O)c3ccccc3C2=O)nc1N1CCOCC1 | 107% (inactive)
N#Cc1nc(-c2ccc(F)cc2)oc1S(=O)(=O)N1CCCCC1 | 99.1% (inactive)
COc1ccc2cc1Oc1ccc(cc1)C[C@H]1c3c(cc4c(c3Oc3cc5c(cc3OC)CCN(C)[C@@H]5C2)OCO4)CCN1C | 55.2% (inactive)
C=C1C(=O)O[C@H]2[C@H]1CC/C(COC(=O)/C=C\C(=O)NCc1ccc(Cn3c(=O)sn(CCI)c3=O)cc1)=C\CC[C@@]1(C)O[C@@H]21 | 97.4% (inactive)
CCOC(=O)c1c(NC(=O)c2ccc(Cl)cc2)sc2c(CN(C)C)c(O)ccc12 | 87.9% (inactive)
CSc1nc(N)c(NS(=O)(=O)c2ccc(C(C)=O)cc2)c(=O)[nH]1 | 103% (inactive)
COc1cc2c(c(OC)c1OC)CCC(c1cccc(C(=O)Nc3cccc(Cl)c3)c1)O2 (stereo not drawn) | 96.3% (inactive)
Cc1nc2sc(C(=O)Nc3cccc4ccccc34)c(N)c2cc1C(O)c1ccccc1 (stereo not drawn) | 7.64% (active)
